From publication PMC4336329 (PLoS ONE, 2015)
The campaign covered roughly 310,000 compounds. About 14,000 (4.5%) showed an effect of 50% or more. The effect is printed as a negative number. Only a selection was taken, and strong results are over-represented in it overall.

Target: human ether-à-go-go-related gene (hERG) potassium channel (human, UniProt Q12809)
Assay: primary screen, population patch clamp on CHO cells stably expressing hERG; higher = less effect of the substance
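Note: peak tail current of the secondary pulse compared with the same well before compound.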

Sequence of human ether-à-go-go-related gene (hERG) potassium channel (Q12809 whole entry, looked up): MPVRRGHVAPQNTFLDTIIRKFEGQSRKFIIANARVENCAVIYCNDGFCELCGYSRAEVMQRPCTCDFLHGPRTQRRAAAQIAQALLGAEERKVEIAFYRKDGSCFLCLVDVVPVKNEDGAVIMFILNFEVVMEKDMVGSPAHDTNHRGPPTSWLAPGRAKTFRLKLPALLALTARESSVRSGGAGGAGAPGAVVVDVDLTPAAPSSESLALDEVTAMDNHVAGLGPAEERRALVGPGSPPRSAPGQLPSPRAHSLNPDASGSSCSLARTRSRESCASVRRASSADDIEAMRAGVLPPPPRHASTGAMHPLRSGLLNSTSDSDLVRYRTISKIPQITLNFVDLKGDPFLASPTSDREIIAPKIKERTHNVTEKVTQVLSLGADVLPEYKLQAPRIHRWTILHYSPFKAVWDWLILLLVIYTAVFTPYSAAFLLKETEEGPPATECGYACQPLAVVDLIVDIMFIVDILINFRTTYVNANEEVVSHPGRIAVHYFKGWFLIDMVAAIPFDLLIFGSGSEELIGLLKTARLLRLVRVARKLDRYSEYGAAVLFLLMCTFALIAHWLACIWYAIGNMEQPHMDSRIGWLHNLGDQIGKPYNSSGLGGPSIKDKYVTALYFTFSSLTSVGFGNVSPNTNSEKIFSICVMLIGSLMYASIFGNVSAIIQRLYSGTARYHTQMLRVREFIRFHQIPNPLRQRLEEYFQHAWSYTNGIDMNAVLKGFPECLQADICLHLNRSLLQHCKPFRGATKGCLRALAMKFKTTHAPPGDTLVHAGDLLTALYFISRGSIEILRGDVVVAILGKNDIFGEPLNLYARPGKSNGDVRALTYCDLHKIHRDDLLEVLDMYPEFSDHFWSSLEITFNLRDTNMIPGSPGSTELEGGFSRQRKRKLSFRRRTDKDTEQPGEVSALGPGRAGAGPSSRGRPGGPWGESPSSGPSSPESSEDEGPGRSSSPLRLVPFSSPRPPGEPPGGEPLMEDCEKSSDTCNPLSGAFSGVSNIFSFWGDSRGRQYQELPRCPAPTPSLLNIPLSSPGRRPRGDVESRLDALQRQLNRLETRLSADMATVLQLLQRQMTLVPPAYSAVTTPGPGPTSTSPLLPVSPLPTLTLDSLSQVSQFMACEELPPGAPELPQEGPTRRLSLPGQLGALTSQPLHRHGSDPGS

Going from `CCCCNC(=O)Cn1cnc2sc(C)c(S(=O)(=O)N3CCN(c4ccccc4OC)CC3)c2c1=O` to `CS(=O)(=O)O.CSc1ccc2c(c1)C(N1CCN(C)CC1)Cc1ccccc1S2` (stereo not drawn), the “hERG current change (%, negative = inhibition) at 10uM” value falls from 11.4% to -65.9%.

Compared with `O=C(Nc1nc(-c2cc(Cl)sc2Cl)cs1)c1ccc(Br)s1`, `Cc1cn(C(=O)c2cccc(Br)c2)c(C)n1` is higher in “hERG current change (%, negative = inhibition) at 10uM” value: -6.05% for the first, 15% for the second.

Going from `Cc1cccc(/C(N)=N/OC(=O)Cc2cccs2)c1` to `CCC(=O)N1N=C(c2cccs2)CC1c1ccc(C)cc1` (stereo not drawn), the “hERG current change (%, negative = inhibition) at 10uM” value rises from -12.4% to 2.52%.

Going from `Cc1cc(-c2cc(C(=O)NC3CCCC3)on2)nc(NC2CCCC2)n1` to `Cc1cc(NC(=O)CSc2nc(C3CCCCC3)nc3ccccc23)no1`, the “hERG current change (%, negative = inhibition) at 10uM” value rises from 4.57% to 18.9%.

Going from `CNS(=O)(=O)c1ccc(OC)c(-c2nnc3c4ccccc4c(C)nn23)c1.Cl` to `COc1ccc(S(=O)(=O)NC(C)(C)C)cc1-c1nnc2c3ccccc3c(C)nn12`, the “hERG current change (%, negative = inhibition) at 10uM” value falls from 7.8% to -5.05%.

Going from `COc1ccc(S(=O)(=O)NCc2ccco2)cc1-c1nnc2c3ccccc3c(C)nn12` to `COc1ccc(C2=NN(C(=O)CSc3nc(=O)n4cccc(C)c4n3)C(c3ccc(C)cc3)C2)cc1` (stereo not drawn), the “hERG current change (%, negative = inhibition) at 10uM” value rises from -50.3% to 4.53%.

Compared with `CC(=O)c1c(C)n(Cc2ccccc2)c2ccc(O)cc12`, `Cc1nn(C(C)C(=O)NC(C)CCc2ccccc2)c(=O)c2cc3occc3n12` (stereo not drawn) is lower in “hERG current change (%, negative = inhibition) at 10uM” value: 12.8% for the first, -13.7% for the second.

Going from `COc1ccc(C2=NN(C(=O)CSc3nc(=O)n4cc(C)ccc4n3)C(c3ccc(C)cc3)C2)cc1` (stereo not drawn) to `COc1ccc(C2CC(c3cccs3)=NN2C(=O)CSc2nc(=O)n3cc(C)ccc3n2)cc1` (stereo not drawn), the “hERG current change (%, negative = inhibition) at 10uM” value falls from -16.2% to -64.8%.

First: Cc1ccc(C2CC(c3cccs3)=NN2C(=O)CSC2=NCCS2)cc1 (stereo not drawn)
Second: Cc1ccc(C2CC(c3cccs3)=NN2C(=O)CSc2nc(=O)n3cc(C)ccc3n2)cc1 (stereo not drawn)
The “hERG current change (%, negative = inhibition) at 10uM” value of the first is higher: -2.21% for the first, -66.6% for the second.

First: O=C(NC1=NCCS1)C1CCN(S(=O)(=O)c2ccccc2C(F)(F)F)CC1
Second: CC(NC(=O)c1cccs1)C(=O)NC1=NCCS1 (stereo not drawn)
The “hERG current change (%, negative = inhibition) at 10uM” value of the first is higher: 6.92% for the first, 1.3% for the second.

Compared with `COc1ccc(-c2coc3cc(OC)cc(O)c3c2=O)cc1`, `COc1ccc(/C(O)=C2/C(=O)C(=O)N(c3ccccn3)C2c2ccc(F)cc2)cc1` (stereo not drawn) is higher in “hERG current change (%, negative = inhibition) at 10uM” value: 24.5% for the first, 35.2% for the second.

Compared with `CCOc1ccc2c(C)nc(NC3=NC(C)(C)C=C(C)N3)nc2c1`, `CCOc1ccc2nc(NC3=NC(C)(C)C=C(C)N3)nc(C)c2c1` is lower in “hERG current change (%, negative = inhibition) at 10uM” value: -45% for the first, -47.8% for the second.

Going from `CC1=CC(C)(C)N=C(Nc2nc(C)c3cc(C)cc(C)c3n2)N1` to `CC(C)Nc1nc(NNc2nc(Cl)nc(NC(C)(C)C)n2)nc(NC(C)C)n1`, the “hERG current change (%, negative = inhibition) at 10uM” value rises from -63.5% to 10.1%.

Compared with `CN(C)CCCNC(=O)c1cc(C(=O)c2c(Cl)cccc2Cl)c[nH]1`, `CN(C)CCCNC(=O)c1cc(C(=O)c2cccc(Cl)c2Cl)c[nH]1` is lower in “hERG current change (%, negative = inhibition) at 10uM” value: -9.62% for the first, -51% for the second.

First: CN(C)CCCNC(=O)c1cc(C(=O)c2ccccc2)c[nH]1
Second: CN(C)CCCNC(=O)c1cc(C(=O)c2ccccc2F)c[nH]1
The “hERG current change (%, negative = inhibition) at 10uM” value of the first is higher: 10.5% for the first, 1.23% for the second.

Going from `CN(C)CCCNC(=O)c1cc(C(=O)c2ccc(F)cc2)c[nH]1` to `COc1cccc(C(=O)c2c[nH]c(C(=O)NCCCN(C)C)c2)c1`, the “hERG current change (%, negative = inhibition) at 10uM” value rises from -68.5% to -4.75%.

First: C#CCOC(=O)c1cc(Cl)c(=O)n(Cc2ccc(Cl)cc2Cl)c1
Second: COCCn1c(SCC(=O)Nc2cccc(S(N)(=O)=O)c2)nc2cc(Cl)ccc2c1=O
The “hERG current change (%, negative = inhibition) at 10uM” value of the first is higher: -18.8% for the first, -38.8% for the second.

Compared with `COC(=O)c1cc2ccsc2n1CC(=O)NCC1CCCO1` (stereo not drawn), `O=C(COC(=O)CNC(=O)c1ccc(Cl)cc1Cl)NC1CCCCCCC1` is higher in “hERG current change (%, negative = inhibition) at 10uM” value: 10.6% for the first, 15.8% for the second.

Going from `CC/C(=C\c1oc2cc3ccccc3cc2[n+]1CC)Nc1ccccc1.[I-]` to `O=C(Nc1ccccc1)c1cc2ccccc2o1`, the “hERG current change (%, negative = inhibition) at 10uM” value rises from -78.1% to -7.55%.

Going from `CCC(=O)Nc1ccc(NC(=O)c2cc3ccccc3o2)cc1` to `CCNC(=O)NC(=O)CSc1ccccc1F`, the “hERG current change (%, negative = inhibition) at 10uM” value rises from -2.45% to 10.7%.

Going from `COc1ccc2c(c1)CC(N1CCN(C)CC1)c1cc(OC)ccc1S2.O=C(O)/C=C\C(=O)O` (stereo not drawn) to `CN1CCN(C2Cc3cc(F)ccc3Sc3ccc(Cl)cc32)CC1.O=C(O)/C=C\C(=O)O` (stereo not drawn), the “hERG current change (%, negative = inhibition) at 10uM” value falls from -25.9% to -44.8%.

Going from `CSc1cccc(NC(=O)N2CCN(C)CC2)c1` to `CN1CCN(C(=O)Nc2ccc3c(c2)N(C)C(=O)c2ccccc2S3)CC1`, the “hERG current change (%, negative = inhibition) at 10uM” value rises from -31.1% to 8.57%.

Compared with `O=C(O)/C=C\C(=O)O.OCCN1CCN(C2CCC(c3ccc(F)cc3)c3ccc(F)cc32)CC1` (stereo not drawn), `CSc1ccc2c(c1)C(N1CCN(C)CC1)Cc1ccc(F)cc1S2.O=C(O)/C=C\C(=O)O` (stereo not drawn) is lower in “hERG current change (%, negative = inhibition) at 10uM” value: -44.5% for the first, -58.8% for the second.

First: CN1Cc2cccc3c2C(Cc2ccccc2S3)C1.O=C(O)/C=C\C(=O)O (stereo not drawn)
Second: CN1CCN(C2Cc3ccccc3Sc3cc(C(F)(F)F)ccc32)CC1.O=C(O)/C=C\C(=O)O (stereo not drawn)
The “hERG current change (%, negative = inhibition) at 10uM” value of the first is higher: -36.6% for the first, -70.2% for the second.

First: CN1CCC(=C(c2ccc(Cl)cc2)c2ccccn2)CC1.O=C([O-])/C=C\C(=O)[O-]
Second: CN1CCN(C2Cc3ccccc3Sc3ccc(Cl)cc32)CC1.O=C([O-])/C=C\C(=O)[O-] (stereo not drawn)
The “hERG current change (%, negative = inhibition) at 10uM” value of the first is higher: -40.5% for the first, -65.9% for the second.

Compared with `Cc1ccc(/C=C2\C(=N)N3N=C(CC(=O)N4CCCCC4)SC3=NC2=O)cc1`, `O=c1c2ccccc2nnn1Cc1ccc(Br)cc1` is lower in “hERG current change (%, negative = inhibition) at 10uM” value: 17.4% for the first, 8.66% for the second.

First: Cc1nc2sc3c(c2c(=O)[nH]1)CCC3
Second: COc1cc(N)c(Cl)cc1C(=O)OCC(=O)c1ccc2c(c1)NC(=O)CO2
The “hERG current change (%, negative = inhibition) at 10uM” value of the first is higher: 12.1% for the first, 1.68% for the second.
